Assay outcomes (PubChem BioAssay)
In the library only some 1.1% were active in any assay of this set; here they are far more common.
AmpC inh no detg = blocks E. coli AmpC beta-lactamase in detergent-free assay; actives 0.52% (n = 330,000); P00811; AmpC nitrocefin hydrolysis, absorbance 480 nm, 0.0001% Triton; Potency, µM (series often up to 57.1 µM), hits mostly inhibitors; AID 485341; further: nearly all actives have a fitted effect of over 20% in size
Target sequence (P00811 whole entry, looked up): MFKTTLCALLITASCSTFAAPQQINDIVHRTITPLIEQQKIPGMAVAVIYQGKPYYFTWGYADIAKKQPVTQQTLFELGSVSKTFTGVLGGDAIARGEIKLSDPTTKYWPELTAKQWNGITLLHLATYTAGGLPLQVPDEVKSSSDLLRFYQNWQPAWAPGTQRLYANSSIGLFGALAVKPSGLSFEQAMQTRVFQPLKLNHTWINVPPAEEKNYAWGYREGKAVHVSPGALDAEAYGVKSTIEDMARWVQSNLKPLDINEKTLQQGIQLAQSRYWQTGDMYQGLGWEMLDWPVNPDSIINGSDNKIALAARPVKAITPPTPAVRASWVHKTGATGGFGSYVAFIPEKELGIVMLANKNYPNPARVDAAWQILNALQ
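AmpC (5.3 nM in the dispensed reagent) in 20 mM phosphate pH 7.0 with 0.01% (detergent screen) or 0.0001% Triton X-100 was preincubated with compounds for 15 min at room temperature. Nitrocefin was then added from an 800 uM solution, and hydrolysis was followed at 480 nm.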
AmpC inh detg = blocks E. coli AmpC beta-lactamase in detergent assay; AmpC hydrolysis of nitrocefin, absorbance 480 nm, 0.01% Triton; Potency, µM (highest dose often 114 µM), hits mostly inhibitors; actives 0.041% (n = 370,000); AID 485294; further: nearly all actives have a fitted effect of over 25% in size
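AmpC (5.3 nM in the dispensed reagent) in 20 mM phosphate pH 7.0 with 0.01% (detergent screen) or 0.0001% Triton X-100 was preincubated with compounds for 15 min at room temperature. Nitrocefin was then added from an 800 uM solution, and hydrolysis was followed at 480 nm.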
VACV mCherry inh = inhibitors of vaccinia virus infection (mCherry reporter signal). Vaccinia virus mCherry reporter infection, fluorescence. Potency, µM (series often up to 36.5 µM), usual class: inhibitors. actives 0.63% (n = 310,000). AID 720579; calls by dose curve; tested in A549 cells; further: nearly all actives have a fitted effect of over 35% in size
VACV Venus inh = inhibitors of vaccinia virus (Venus reporter); Vaccinia virus Venus reporter expression, fluorescence; Potency, µM (titrated, usually from 36.5 µM), usual class: inhibitors; actives 0.46% (n = 330,000); AID 720580; calls by dose curve; tested in A549 cells; further: nearly all actives have a fitted effect of over 30% in size
Each line names hits and unclear results; the compound was inactive in the other large screens; ! = a repeat was not active. Unless noted, the call rests on the fitted dose curve; in most records, active means well fitted curve in the direction sought with a large enough effect; inconclusive means small, poorly fitted or top-dose-only effect, or another doubt; inactive means no such curve, though single readings can be large; an effect the other way counts as inactive or inconclusive.

COc1ccc(CN2CCC3(CC2)c2ccccc2[C@@H](NC(=O)c2ccccc2OC)[C@@H]3O)cc1O	none (no result: AmpC inh no detg, AmpC inh detg)
CCCOc1ccc(N2C(=O)CC(N3CC=C(c4ccccc4)CC3)C2=O)cc1 (stereo not drawn)	none
NC(=O)C1CCCN(Cc2ccc3c(c2)CN(Cc2ccccc2)CCO3)C1 (stereo not drawn)	none (no result: AmpC inh no detg, AmpC inh detg)
CCCCCn1c(C(Cc2ccccc2)NC(=O)COC)nc2ccccc21 (stereo not drawn)	AmpC inh no detg 1.3µM, AmpC inh detg inconclusive
Cc1ccc(-n2nc3c([n+]2[O-])CCc2c-3no[n+]2[O-])cc1	none (no result: VACV mCherry inh, VACV Venus inh)
CC(C)CCNC(=O)Cc1ccc(Nc2nc(=S)[nH]c3ccccc23)cc1	AmpC inh no detg 16µM
CCCCNc1nc2ccccc2n1CC(=O)Nc1c(C)cccc1CC	AmpC inh no detg 20µM, VACV Venus inh inconclusive
CCCCCCCCCCC[N+](C)(C)CC/C=C1/c2ccccc2Sc2ccc(Cl)cc21	VACV mCherry inh inconclusive, VACV Venus inh 11.2µM
CC(=O)Oc1c2c(c(CC=C(C)C)c3c1C(=O)C1=CC4CC5C(C)(C)OC(C/C=C(\C)C(=O)O)(C4=O)[C@]15O3)OC(C)(CCC=C(C)C)C=C2 (stereo partly drawn)	VACV mCherry inh 11µM, VACV Venus inh inconclusive (no result: AmpC inh no detg, AmpC inh detg)
O=C(COc1ccccc1)Nc1nc(-c2cccs2)cs1	none (no result: VACV mCherry inh)
CC(=O)Nc1cc(C(=O)N2CC3(C)CC2CC(C)(C)C3)cc2ncn(CCc3ccccn3)c12 (stereo not drawn)	none (no result: AmpC inh no detg, AmpC inh detg)
COc1ccc2ccccc2c1CN1CCc2nnc(C(NS(C)(=O)=O)C(C)C)n2CC1 (stereo not drawn)	none (no result: AmpC inh no detg, AmpC inh detg)
COc1cc(=O)n2c(c1C(=O)N(C)Cc1nccs1)CCN(Cc1cc3ccccc3s1)CC2	none (no result: AmpC inh no detg, AmpC inh detg)
N#CC1=C(N)Nc2nc3ccccc3n2C1c1ccc(Cl)cc1 (stereo not drawn)	AmpC inh no detg 13µM, AmpC inh detg inconclusive
Cc1nc2ccccc2c(=O)n1NC(=O)Cc1ccc(Br)cc1	VACV mCherry inh 1.8µM
CCC1(C2CCN(C(=O)c3ccccc3Cl)CC2)NC(=O)N(CCc2scnc2C)C1=O (stereo not drawn)	none (no result: AmpC inh no detg, AmpC inh detg)
Cc1[nH]c2ccccc2c1/C=N/NC(=O)c1cccc(S(=O)(=O)Nc2cccc(C(F)(F)F)c2)c1	AmpC inh no detg 4.47µM
CN(C)c1nc(CN2CCCCC2c2cccnc2)nc2ccccc12 (stereo not drawn)	none (no result: AmpC inh no detg, AmpC inh detg)
COc1ccc(C(CCN2CCCCC2)c2c(OC)cc(OC)c3c(-c4ccccc4)cc(=O)oc23)cc1 (stereo not drawn)	VACV Venus inh 14µM
O=C1c2cc(S(=O)(=O)N3CCOCC3)ccc2-c2ccc(S(=O)(=O)N3CCOCC3)cc21	none (no result: AmpC inh no detg, AmpC inh detg)
COc1ccc(C(=O)/C=C/Nc2ccc([N+](=O)[O-])cc2C)cc1OC	AmpC inh no detg 2µM
O=C(N/N=C/c1ccccc1O)c1cccc(C(F)(F)F)c1	VACV mCherry inh 3.55µM, VACV Venus inh inconclusive
O=C1C(Cl)=C(NCCc2ccccc2)C(=O)c2ccccc21	none (no result: AmpC inh no detg, AmpC inh detg)
CC(C)(C)CC(=O)Nc1nnc(C(F)(F)F)s1	none
Nc1cc2c3c(cccc3c1)C(=O)N(CCN1CCCC1)C2=O	VACV mCherry inh inconclusive, VACV Venus inh inconclusive
O=C(CSc1nnc(-c2cc(-c3cccs3)nc3ccccc23)o1)NC1CCCCC1	VACV Venus inh inconclusive (no result: VACV mCherry inh)
CCNc1nc(N)nc(-c2cc(Cl)ccc2O)n1	VACV mCherry inh 10µM, VACV Venus inh 10µM
COc1ccc(-c2nc(CSCC(=O)N3CCN(c4cccc(C)c4C)CC3)c(C)o2)cc1OC	VACV mCherry inh 11.2µM, VACV Venus inh 11.2µM (no result: AmpC inh no detg)
CCN(CCCl)c1cc(CN(C)C)cc(NC(=O)c2ccc(C(=O)Nc3cc(CN(C)C)cc(N(CC)CCCl)c3)cc2)c1	VACV mCherry inh 1.3µM, VACV Venus inh 2.8µM (no result: AmpC inh no detg, AmpC inh detg)
CCCCn1c(CNC(=O)CCC)nc2ccccc21	AmpC inh no detg 7.1µM
Cc1cnc(C)c(-c2ccc(F)c3c2OC(CNC(=O)Cc2c(F)cccc2F)C3)n1 (stereo not drawn)	none (no result: AmpC inh no detg, AmpC inh detg)
COc1ccc(C(C)NCCC(c2ccc(OC(C)C)cc2)c2ccccc2OC)cc1 (stereo not drawn)	VACV mCherry inh inconclusive, VACV Venus inh 11.2µM
CC(=O)c1ccc(NC(=O)CSc2nc3nn(-c4ccccc4)c(=O)c-3c3n2CCCCC3)cc1	none (no result: AmpC inh no detg, AmpC inh detg)
OC(COCC(F)(F)C(F)(F)C(F)(F)C(F)F)Cn1c2ccc(Cl)cc2c2cc(Cl)ccc21 (stereo not drawn)	VACV mCherry inh inconclusive, VACV Venus inh 11.2µM
NC(Cc1cc(I)c(Oc2ccc(O)c(I)c2)c(I)c1)C(=O)O (stereo not drawn)	none (no result: AmpC inh no detg, AmpC inh detg)
CNC(=S)NNC(=O)Cc1ccccc1	AmpC inh no detg 0.28µM (no result: VACV mCherry inh, VACV Venus inh)
CN(C(=O)COn1nnc2ccc(S(=O)(=O)N3CCOCC3)cc21)c1ccccc1	none
